Paper PMC4336329 (PLoS ONE, 2015)
The campaign covered roughly 310,000 compounds. About 2,200 (0.71%) showed an effect of 50% or more. Effects have a minus sign here. The entries come from a sample that favours strong results as a whole.

Molecular target: human ether-à-go-go-related gene (hERG) potassium channel (human, UniProt Q12809)
Assay: primary screen, population patch clamp on CHO cells stably expressing hERG; higher = less effect of the substance

Chain of human ether-à-go-go-related gene (hERG) potassium channel (Q12809 whole entry, looked up): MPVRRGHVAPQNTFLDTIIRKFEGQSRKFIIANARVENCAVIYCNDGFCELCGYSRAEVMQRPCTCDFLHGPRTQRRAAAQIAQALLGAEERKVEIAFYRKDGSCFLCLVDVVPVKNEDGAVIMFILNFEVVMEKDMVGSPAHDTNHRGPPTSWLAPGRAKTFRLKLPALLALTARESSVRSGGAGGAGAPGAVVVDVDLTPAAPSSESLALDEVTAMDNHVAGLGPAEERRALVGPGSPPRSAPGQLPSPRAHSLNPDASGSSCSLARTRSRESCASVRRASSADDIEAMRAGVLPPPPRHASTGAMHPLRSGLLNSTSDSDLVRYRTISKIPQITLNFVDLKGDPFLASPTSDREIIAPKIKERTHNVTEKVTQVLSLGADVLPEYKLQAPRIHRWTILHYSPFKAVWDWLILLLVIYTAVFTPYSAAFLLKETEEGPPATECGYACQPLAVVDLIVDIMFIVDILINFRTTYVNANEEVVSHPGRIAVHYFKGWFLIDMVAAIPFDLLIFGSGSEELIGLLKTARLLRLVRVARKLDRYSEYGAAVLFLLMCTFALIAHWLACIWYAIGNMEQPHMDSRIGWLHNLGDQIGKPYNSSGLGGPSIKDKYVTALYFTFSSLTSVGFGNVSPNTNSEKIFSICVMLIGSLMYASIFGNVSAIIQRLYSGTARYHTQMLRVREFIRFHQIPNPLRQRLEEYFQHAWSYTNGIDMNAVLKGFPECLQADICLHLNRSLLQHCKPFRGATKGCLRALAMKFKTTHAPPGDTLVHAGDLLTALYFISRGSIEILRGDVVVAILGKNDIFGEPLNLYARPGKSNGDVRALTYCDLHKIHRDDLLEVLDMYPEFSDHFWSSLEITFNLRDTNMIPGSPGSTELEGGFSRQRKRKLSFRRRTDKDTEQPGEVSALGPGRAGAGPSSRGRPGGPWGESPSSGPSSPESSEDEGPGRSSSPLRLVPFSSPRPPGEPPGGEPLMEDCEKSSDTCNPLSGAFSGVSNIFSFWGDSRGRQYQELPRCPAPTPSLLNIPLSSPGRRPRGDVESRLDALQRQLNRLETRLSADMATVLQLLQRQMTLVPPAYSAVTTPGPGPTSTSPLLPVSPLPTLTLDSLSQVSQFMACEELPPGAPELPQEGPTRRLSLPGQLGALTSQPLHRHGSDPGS

Compound	hERG current change (%, negative = inhibition) at 1uM [%]
COc1cc(O)c(C(CCN2CCN(c3ccccc3)CC2)c2ccc3c(c2)OCO3)c(OC)c1 (centres unmarked)	5.8
COc1ccc(-c2nc(-c3cccs3)c(-c3cccs3)[nH]2)cc1OC	20.3
COCCn1nnnc1C(c1ccccn1)N1CCN(c2cc(C)ccc2C)CC1.Cl (centres unmarked)	9.25
Br.COc1ccc(C(=O)Cn2c(=N)n(C)c3ccccc32)cc1	-9.98
NC(=O)NC(c1ccc(Cl)cc1)c1ccccc1Cl (centres unmarked)	7.43
CCN(CC)CCNC(=O)c1cc(-c2ccco2)nc2ccccc12.Cl	-55
COc1ccc(CC(=O)Nc2c(C(=O)N3CCN(c4ccccc4)CC3)oc3ccccc23)cc1OC	-8.82
Cc1ccc(S(=O)(=O)N2CCCCC2)cc1C(=O)N(CCc1ccccc1)Cc1ccccc1	12.2
O=C(NCCC1CCCCN1S(=O)(=O)c1ccc(F)cc1)C(=O)Nc1ccccc1 (centres unmarked)	7.03
CCn1c(=O)c(C(=O)CN(C)Cc2cccc(OC)c2OC)c(N)n(Cc2ccccc2)c1=O	-18.3
O=C(CN1CCN(CCC(=O)Nc2ccccc2F)CC1)Nc1ccc(Cl)cc1	-84.3
CCN(CC)CCN1c2ccccc2Sc2ccccc21.O=C(O)C(=O)O	-3.5
O=C(COC(=O)COc1ccc(Br)cc1)NCCC1=CCCCC1	1.54
Cc1ccc(C2=NN(CC(=O)O)C(=O)CC2)cc1	-9.99
CCCCCn1c(CN2CCN(Cc3ccccc3)CC2)nc2c1c(=O)n(C)c(=O)n2C	-57.9
C/C(=N\O)C(C)(C)Nc1ccc(Cl)cc1	10.9
Br.CC(C)(C)C(=O)CN1C2=NCCCN2c2ccccc21	-46.9
Cc1nnc2ccc(-c3cccc(NC(=O)c4ccc(Cl)nc4)c3)nn12	-1.98
O=C(CSc1ccccc1)N1CCCC(N2CCN(c3ccc(F)cc3)CC2)C1 (centres unmarked)	-56
CCOC(=O)C1CCN(C(=O)CSC2=NCCS2)CC1	8.93
COc1ccc(OCC(=O)N2CCN(C(=O)COc3ccc(Br)cc3)CC2)cc1	-56.9
Cc1ccc(-c2cc(C(=O)NCCc3ccccn3)c3ccccc3n2)c(C)c1	-13.8
Cc1ccc(-c2nnc(SCc3ccc(C#N)cc3)n2Cc2ccco2)cc1	-19.2

Compound	hERG current change (%, negative = inhibition) at 1uM [%]
CC(=O)Nc1ccc(SC[C@H](c2ccccc2)N2CCN(CCc3ccccc3)CCC2=O)cc1	-56
O=C1N=C2SCCN2/C1=C\c1ccccc1Cl	5.64
CC(=O)N1CCCc2cc(S(=O)(=O)NC(C(=O)NC(C)c3ccccc3)C(C)C)ccc21 (centres unmarked)	1.38
Cc1ccc(S(=O)(=O)N2CCN(Cc3ccccc3)CC2)cc1	10
Cc1c(F)cccc1NC(=O)CSCC(=O)Nc1ccccc1	5.59
O=C(CNS(=O)(=O)c1cccc(C(F)(F)F)c1)Nc1ccccc1F	-2.49
CCOC(=O)c1ccccc1NC(=O)[C@@H]1CCCN1C(=O)OC(C)(C)C	3.14
CCOC(=O)c1[nH]c(C)c(C(=O)NCc2ccc(Cl)cc2)c1C	-4.65
O=C(OCC(=O)N1CCCC1)c1ccc(S(=O)(=O)Nc2ccccc2)cc1	-0.807
c1cnc2ccc(C(c3nnnn3C3CCCC3)N3CCN4CCCC4C3)cc2c1 (centres unmarked)	-19.5
O=c1cccccc1NN=C1CCCCCC1	14.1
CN(C)c1ccc(/C=C/C(=O)c2ccccc2)cc1[N+](=O)[O-]	-0.74
O=C(Nc1ccc(Cl)cc1)c1cc(S(=O)(=O)N2CCOCC2)cs1	-7.43
COc1ccc(CCNCC(O)COc2cccc(Br)c2)cc1OC (centres unmarked)	-39.5
Cc1nn(Cc2ccccc2)c(C)c1NC(=O)CSc1nc2c(c(C(F)(F)F)n1)CCc1ccccc1-2	2.11
Cc1ccc(S(=O)(=O)Nc2cccc(Cl)c2)cc1NC(=O)c1cccnc1	5.21
Cc1cc(-n2cccn2)ccc1CN1CCN(C2CCCC2)C(CCO)C1 (centres unmarked)	-54.2
C/C=C/c1ccc(OC(C)=O)c(OC)c1	8.76
COc1ccc(N2CCN(CCC(=O)c3ccc4ccccc4c3)CC2)cc1	11.4
Cc1ccc(S(=O)(=O)N2CCCC2CNC(=O)C(=O)NCCN2CCOCC2)cc1 (centres unmarked)	16.8
COc1ccc(C=O)cc1Cn1ccnc1C.Cl	15.4
CCCCCC(=O)N1CCN(CCN=CC2=C(O)CC(c3cccs3)CC2=O)CC1 (centres unmarked)	-109
CC1CCc2nc3ccccc3c(C(=O)OCC(=O)NC3CCS(=O)(=O)C3)c2C1 (centres unmarked)	13

Compound	hERG current change (%, negative = inhibition) at 1uM [%]
O=C(NCC1CCCO1)C(c1ccncc1)N(Cc1ccc(F)cc1)C(=O)CN1C(=O)c2ccccc2S1(=O)=O (centres unmarked)	-51.2
COc1ccc(C(=O)C2CCCN(Cc3cccn3-c3nccs3)C2)cc1F (centres unmarked)	-91.4
O=C(CN1CCOCC1)NCC(=O)Nc1ccc(Br)cc1C(=O)c1ccccc1	-20
Cl.OCCN1C2=NCCCN2c2ccccc21	10.3
Cc1cc(S(=O)(=O)Nc2ccc(C(=O)NCCCN3CCOCC3)cc2)ccc1F	19.8
COc1ccc(NC(=O)CN2CCCC2)cc1	14.6
Cc1ccccc1NC(=O)CCN1CCN(C/C=C/c2ccccc2)CC1	-72
COc1ccc(Cn2c(-c3ccccc3)nc3c(c(=O)c4ccccc4n3C)c2=O)cc1	-7.94
O=C(/C=C/c1ccc(Cl)cc1)N1CCN(c2ccc(Cl)cc2[N+](=O)[O-])CC1	-81.4
Clc1ccc(-c2csc(N3CCN(c4ccccc4)CC3)n2)cc1	6.51
Cc1c(Br)c([N+](=O)[O-])nn1C(C)C(=O)NCc1cccnc1 (centres unmarked)	-7.67
Cc1ccc(S(=O)(=O)N2CCN(CC(=O)N/N=C\c3ccncc3)CC2)cc1	-26.2
CN(c1ccccc1)S(=O)(=O)c1cc(C(=O)N2CCN(c3ccccn3)CC2)ccc1Cl	16.5
O=C(Cc1ccc([N+](=O)[O-])cc1)OCc1c(F)cccc1Cl	14.7
Cc1ccc2cc(CN(CC3CCCO3)C(=S)Nc3ccccc3)c(=O)[nH]c2c1C (centres unmarked)	13.3
COc1cccc(C(=O)N2CCN(CCCc3ccccc3)CC2)c1OC.O=C(O)C(=O)O	-4.87
C[C@@H](C(=O)Nc1ccc2ccccc2c1)[C@@H]1C[C@@]1(C)[C@@H](NC(=O)OCc1ccccc1)c1ccccc1	14.3
O=C(OCc1cc(=O)n2c(n1)sc1ccccc12)c1ccc(O)cc1	17.3
CCN1/C(=C/c2ccc3ccccc3[n+]2CCCS(=O)(=O)[O-])C=Cc2cc(C)ccc21	13
CCO/C=C/C(O)(CNC(=O)COc1ccccc1F)C(F)(F)F (centres unmarked)	19.8
COC(=O)CNC(=O)CN1c2cccc3cccc(c23)S1(=O)=O	-12.4
Cc1cccc(NC(=O)CN2C(=O)/C(=C3\SC(=S)N(CC4CCCO4)C3=O)c3ccccc32)c1 (centres unmarked)	17.1
CNCCOc1nc(N2CCOCC2)nc(C)c1[N+](=O)[O-]	10.1

Compound	hERG current change (%, negative = inhibition) at 1uM [%]
COc1ccc(N2CCN(C(=O)c3nc4nc(C)cc(C)n4n3)CC2)cc1	7.39
Cc1ccc(OCCNC(=O)CNC(=O)c2ccc(C)c(C)c2)cc1	4.24
CC1(C)Cc2c(cnn2-c2ccc(F)cc2)C(NC(=O)CCn2cncn2)C1 (centres unmarked)	-40.7
O=C(Nc1cccc(Cl)c1N1CCCC1)c1ccc([N+](=O)[O-])o1	9.79
NS(=O)(=O)c1ccc(CCNC(=O)CN2CCN(Cc3cccc4ccccc34)CC2)cc1	8.33
Cl.c1ccc(C(OCCN2CCNCC2)c2ccccc2)cc1	4.05
COP(=O)(CC(=O)c1ccccc1)CC(=O)c1ccccc1	8.51
Cc1cc(C)c(S(=O)(=O)N2CCOC2CNC(=O)C(=O)NCCCN2CCCC2=O)c(C)c1 (centres unmarked)	7.05
N=c1c2c(-c3ccccc3)c(-c3ccccc3)n(Cc3ccco3)c2ncn1Cc1ccco1	-26.8
Cc1ccc(S(=O)(=O)CC(O)COc2ccc(F)cc2Cl)c(C)c1 (centres unmarked)	7.06
O=C(CN1CCN(C(=O)c2cncn2-c2ccccc2)CC1)Nc1ccccc1Cl	-83.4
O=C(NCCCCc1ccccc1)C12CN(Cc3ccccc3)CC1C(c1cccc([N+](=O)[O-])c1)=NO2 (centres unmarked)	10.9
CC1Cc2cc(/C(O)=C3\C(=O)C(=O)N(Cc4ccncc4)C3c3ccccc3F)ccc2O1 (centres unmarked)	17.9
Cc1ccc(CN2C(=O)CCC2C(=O)NCc2ccccc2Cl)cc1 (centres unmarked)	7.62
CCN(CC)CCOC(=O)c1ccc(NC(=O)/C=C/c2cccs2)cc1.Cl	-53.5
CC(C)CN1C2CCCC1CC(NC(=O)c1ccc([N+](=O)[O-])cc1)C2 (centres unmarked)	-70.1
CCOC(=O)C1(CCc2ccccc2)CCN(Cc2ccc(OC)cc2)CC1	-86.9
O=C(CN1CCN(CC(=O)Nc2ccccn2)CC1)Nc1ccccn1	-9.95
CN1C(=O)/C(=N/OC(=O)c2ccccc2)c2ccccc21	-4.57
COc1ccc(-c2cc(C)no2)cc1S(=O)(=O)N(C)c1cccc(C)c1	-62.5
